Bioassay records deposited in PubChem BioAssay by several laboratories.
Anthrax LF inh2 – inhibitors of Bacillus anthracis lethal factor protease | inhibition, % at 10 µM | multiplex microsphere protease cleavage assay, LF | AID 588501 | P15917 | actives 0.12% (n = 360,000)
BoNT-F LC inh – blocks Botulinum neurotoxin F light chain protease; Multiplex microsphere protease cleavage assay, flow cytometry; inhibition, % at 10 µM; actives 0.22% (n = 360,000); AID 588497; in the data active means inhibition above about 35%, passing the limit was not always enough; inconclusive means no clear call, values can overlap the other calls
Autofluor counter – compound fluorescence in toxin protease inhibitor counterscreen | actives 3.1% (n = 360,000) | AID 624483 | fluorescence intensity (no concentration beside the values) | compound autofluorescence counterscreen, microsphere flow cytometry; hits give high values; in the data active means fluorescence intensity above about 16000; inconclusive means no clear call, values can overlap the other calls
BoNT A protease – BoNT A light chain protease inhibition | AID 588499 | actives 0.17% (n = 360,000) | inhibition, % at 10 µM | multiplex microsphere protease substrate cleavage, flow cytometry
BH1578 lux ind – quorum light induction in luxS cqsA deficient V. cholerae; activation, % at 18.7 µM; actives 0.16% (n = 350,000); V. cholerae BH1578 lux reporter, luminescence, 6 h; in the data active means activation mostly above about 9.7%, no sharp cut-off; inconclusive means no clear call, values can overlap the other calls; inactive means mostly below about 3.7%
A number is an active result; 0 = inactive; ? = inconclusive; - = no result given; + = active, no number. Only some compounds are listed: those with a hit (about 3.5% of all), similar ones and a draw of the others. Unless noted, no stated cut-off is given here; in the data, active means inhibition above about 30%; inconclusive means no clear call, values can overlap the other calls; inactive means below that.

SMILES	Anthrax LF inh2	BoNT-F LC inh	Autofluor counter	BoNT A protease	BH1578 lux ind
COc1ccc(-c2c(C#N)c(N)nc3c2CCCC3)cc1OC	0	0	16197	0	0
COc1ccc(S(=O)(=O)N2CCC(C(=O)NCC3CCCO3)CC2)cc1 (configuration not stated)	0	0	20959	0	0
COc1ccc([C@H]2CC(=O)C=C(/C=C/c3ccccc3)C2)cc1OC	0	0	0	0	0
C=CC[C@H](CC(=O)NCCO)C(=O)NC[C@@H](OC(=O)[C@H](CC=C)CC(=O)OC(C)(C)C)c1ccccc1	0	0	0	0	0
O=CNc1c(Cl)cc2c(c1Cl)Cc1cc([N+](=O)[O-])ccc1-2	0	0	0	0	0
CCCSc1nc2c(c(=O)n(C)c(=O)n2C)n1C	0	0	0	0	0
Cc1nc(-n2nnc3ccccc32)c2c3c(sc2n1)CCCC3	0	0	0	0	0
CC(=O)Nc1ccnc(-c2cccnc2)n1	0	0	0	0	0
CCOC(=O)c1cnc2c(-c3ccccc3OC)c(C)nn2c1C	0	0	0	0	0
O=C(Oc1c(-c2ccccc2)c(=O)n2c3c(cccc13)CC2)c1ccccc1	0	0	0	0	0
O=C(Nc1ccc(N2CCN(C(=O)c3ccccc3)CC2)c(Cl)c1)c1ccc(Br)o1	0	0	23206	0	0
N#CC(C#N)=C1C=C2C=C(N3CCOCC3)CCC2CC1 (configuration not stated)	0	0	26074	0	0
COc1ccc(OCc2nnc3n2N=C(c2ccc(C)cc2)CS3)cc1	0	0	0	0	+
COC(=O)C1=C(O)CSC1=Nc1cccc(C(F)(F)F)c1	0	0	17678	0	0
Cc1ccc(Cn2c(CN3CCOCC3)nc3c2c(=O)[nH]c(=O)n3C)cc1	0	0	22053	0	0
Cn1ccnc1Sc1nc(Nc2cccc(Cl)c2)nc(N2CCOCC2)n1	0	0	22665	0	0
CC(=O)C1C(c2ccccc2Cl)NC(=O)NC1(O)C(F)(F)F (configuration not stated)	0	0	0	0	0
CCOc1ccc(S(=O)(=O)Nc2ccccc2SC)cc1	0	0	24042	0	0
CCCN(C(=O)Cc1c(C(=O)O)n(C)c2ccccc12)c1cccc(C)c1	0	0	0	0	0
CC1(C(=O)NS(=O)(=O)c2ccc(Cl)s2)CCN1C(=O)c1ccc(C2CCCCC2)cc1 (configuration not stated)	0	0	0	0	0
Cc1ccc(Cn2ccc(NC(=O)c3cc(-c4ccc(Br)cc4)on3)n2)cc1	0	0	16876	0	0
O=C(CCCl)Nc1cc(SCCO)cc([N+](=O)[O-])c1	0	0	20902	0	0
CCCCn1c(O)c(C(CC)=Nc2ccc(C(=O)O)cc2)c(=O)[nH]c1=O	0	0	0	0	0
CCc1nc2ccc(C(=O)NCCC(C)C)cn2c1N(CCN(C)C)CC1CC1	0	0	0	0	0
O=C(CSc1ncnc2nc[nH]c12)N1CCN(c2ccc(Cl)cc2)CC1	0	0	16576	0	0
SMILES	Anthrax LF inh2	BoNT-F LC inh	Autofluor counter	BoNT A protease	BH1578 lux ind
O=C(NC1(C(F)(F)F)C(=O)Nc2c1c(=O)[nH]c(=O)n2Cc1ccccc1)c1ccc(Cl)cc1 (configuration not stated)	0	0	16519	0	0
COc1ccc(NC(=O)N2CCN(C(=O)Nc3ccc(OC)cc3)CC2)cc1	0	0	0	0	0
Cc1cc(Cl)ccc1OCC(=O)N(Cc1ccco1)C1CCS(=O)(=O)C1 (configuration not stated)	0	?	0	0	0
CCn1c(=O)cc(OCC(=O)Nc2ccc(OC)c(OC)c2)c2ccccc21	0	0	0	0	0
CCOC(=O)CC(NS(=O)(=O)c1ccc(OC)c(C)c1)c1cccc([N+](=O)[O-])c1 (configuration not stated)	0	0	0	0	0
COc1ccccc1NC(=O)CSc1ccc(-c2ccc(-n3cccn3)cc2)nn1	-	-	-	-	0
CCC(=O)N1CCN(c2ccc(Cl)cc2NC(=O)c2ccc(Br)o2)CC1	0	0	22198	0	0
COc1ccc(C(=O)NCCc2nnc(SCC(=O)Nc3ccccc3C(C)C)n2C)cc1	0	0	20025	0	0
CCCCCCC(=O)NNC(=O)c1c(O)c2ccccc2n(CC)c1=O	0	0	0	0	0
CCn1c(CSc2nc3ccccc3s2)nnc1SCC(=O)NCC(=O)OC	0	0	20468	0	0
CSc1cccc(NC(=O)CSc2nnc(C)s2)c1	0	0	16404	0	0
O=C(Cc1ccc(Br)cc1)NCCc1ccc(F)cc1	0	?	0	0	0
Cc1ccc(CN(C(=O)c2cc3ccccc3oc2=O)C2CCS(=O)(=O)C2)cc1 (configuration not stated)	0	0	21783	0	0
O=S1(=O)CCN(C2CCCC2)CC1	0	0	0	0	0
Cc1cc2oc(C(=O)N(Cc3ccccc3)C3CCS(=O)(=O)C3)cc(=O)c2cc1Cl (configuration not stated)	0	0	19953	0	0
CCOC(=O)N1CCC(N2CCN(S(=O)(=O)c3ccc(Cl)cc3)CC2)CC1	0	0	19293	?	0
CC1CCN(C(=O)c2cc3nc(-c4ccccc4)cc(-c4ccccc4)n3n2)CC1	0	0	20793	0	0
C=CCNC(=S)NNC(=O)c1cccn(Cc2ccc(Cl)cc2Cl)c1=O	0	0	22647	?	0
COc1ccc(OC)c(C(=O)C(=O)c2cc(OC)ccc2OC)c1	0	0	0	0	0
O=C1NC[C@H](Cc2ccccc2)N(CC2CCCCC2)C1=O	0	0	0	0	0
CCn1c(CCn2ccnc2C)n[nH]c1=S	0	0	18972	?	0
Cc1cc2cc(C(c3nnnn3Cc3ccccc3)N3CCc4ccccc43)c(=O)[nH]c2cc1C (configuration not stated)	0	0	21199	?	0
Nc1c(S(=O)(=O)c2cc(Cl)ccc2Cl)c2nc3ccccc3nc2n1CCN1CCOCC1	0	0	24321	?	0
CCCc1c(C)[nH]c2ccc(C(=O)O)cc2c1=S	0	0	0	0	0
Clc1ccc(-c2noc(CN3CCOCC3)n2)cc1	?	0	0	0	0
SMILES	Anthrax LF inh2	BoNT-F LC inh	Autofluor counter	BoNT A protease	BH1578 lux ind
Cc1ccc(Cn2ccc(NC(=O)c3cc(-c4ccco4)on3)n2)cc1	0	0	21800	0	0
Cn1nnnc1SCC(=O)Nc1ccccn1	0	0	22271	?	0
CCc1c(O)nc(SCC(=O)N2CCc3cc(OC)c(OC)cc3[C@@H]2C)[nH]c1=O	0	0	0	0	0
O=[N+]([O-])c1ccccc1OCCCN1CCOCC1	0	0	23944	0	0
CC(=O)c1cc(-c2ccccc2)n(CC(=O)N2CCC(C)CC2)c1C	0	0	17028	?	0
Cc1ccc(OS(=O)(=O)c2c(C)nn(C)c2Cl)c(C)c1	0	0	0	0	0
CC[C@@]1(C(=O)OC)N[C@H](CN(C)C(=O)Nc2ccc(OC)cc2)[C@@H]2C(=O)N(Cc3ccccc3)C(=O)[C@@H]21	0	0	0	0	0
